Results reported in PubChem BioAssay.
A number with no mark means an inactive call.

test: CREB reporter modulators under forskolin, primary screen, cell-based, PC12, CRE-LacZ reporter, forskolin-stimulated (AID 1146); details: luminescence, 4.5 h, higher = more signal, called active from +8 up or from −8 down;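 further: PC12 cells with 6xCRE LacZ reporter stimulated by forskolin 10 µM; beta-galactosidase reporter signal reflecting CREB driven transcription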

Question: For `CCOC(=O)C[C@H]1[C@H](OC(=O)c2ccccc2-c2ccccc2)[C@@H](NC(=O)c2ccc3ccccc3c2)c2cc(OCCCO)ccc2N1C(=O)c1ccccc1`, which z-score is on record?
Answer: -0.0955

Question: Which z-score does the source give for `O=C1OCCC=C[C@H]2OC34C=CCN(Cn5nnc6ccccc65)C(=O)[C@H]3N(CCCO)C(=O)[C@@H]4C12` (stereo not given in full) here?
Answer: -0.242

Question: With `O=C(C1N=C(c2ccc(OCCCO)cc2)N(c2ccccc2)O1)N1CCCCC1` (stereo not given) as the compound, how does the z-score read?
Answer: 1.91

Question: Which z-score does the source give for `CCCCC[C@H]1OC[C@@]23C=C(Br)[C@@H](CC12)[C@@]1(CO1)C3=O` (stereo not given in full) here?
Answer: 0.289

Question: For `C=CC[C@]1(C(=O)N2CCCCC2)N=C(c2ccc(OCCCO)cc2)O[C@H]1c1ccccc1CN=[N+]=[N-]`, which z-score is on record?
Answer: 1.86

Question: For `COCCCNC(=O)[C@@H]1c2ccccc2C(=O)N(C(C)C)[C@H]1c1ccc(CO)cc1`, which z-score is on record?
Answer: 0.312

Question: Which z-score does the source give for `CCCCN1CC=CC23O[C@@H]4/C=C\CCC(C)OC(=O)C4[C@H]2C(=O)N(CCCO)[C@@H]3C1=O` (stereo not given in full) here?
Answer: 0.0507

Question: With `CN(C)C(=O)[C@]1(CCC(=O)OC(C)(C)C)N=C(c2ccc(OCCCO)cc2)O[C@@H]1c1ccccc1CN=[N+]=[N-]` as the compound, how does the z-score read?
Answer: -0.147

Question: For `C=CCNC(=O)[C@@H]1[C@H]2C(=O)O[C@H](c3ccccc3)[C@H](c3ccccc3)N2[C@H](c2ccc(OCCO)cc2)[C@@]12C(=O)N(C(=O)OCCOC)c1ccc(C#Cc3ccc(OC)cc3)cc12`, which z-score is on record?
Answer: -0.222

Question: For `CCCN1C(=O)[C@@]2(Cc3ccccc31)N=C(c1ccc(OCCCO)cc1)O[C@H]2c1ccccc1`, which z-score is on record?
Answer: -0.0414

Question: Which z-score does the source give for `CC1CC/C=C\[C@H]2OC34C=CCN(Cc5ccccc5)C(=O)[C@H]3N(C(CO)C(C)C)C(=O)[C@@H]4C2C(=O)O1` (stereo not given in full) here?
Answer: 1.43

Question: With `C=C(COC)/C(=C/C[C@H](OC(=O)c1ccncc1)c1ccc(CO)o1)c1cnc2ccccc2c1` as the compound, how does the z-score read?
Answer: -0.499

Question: With `COc1ccc(C#Cc2ccc3c(c2)[C@]2(C(=O)N3)[C@H](c3ccc(O)cc3)N3[C@H](c4ccccc4)[C@H](c4ccccc4)OC(=O)[C@H]3[C@@H]2C(=O)Nc2nc3ccccc3s2)cc1` as the compound, how does the z-score read?
Answer: -0.513

Question: For `[N-]=[N+]=Nc1ccccc1C[C@@]1(C(=O)N2CCOCC2)N=C(c2ccc(OCCCO)cc2)O[C@@H]1c1ccccc1`, which z-score is on record?
Answer: -0.197

Question: Which z-score does the source give for `C=C[C@@H](CO)N(Cc1ccc(OC)cc1)S(=O)(=O)c1ccc(Br)cc1` here?
Answer: -0.895

Question: For `COc1ccc(CCNC(=O)[C@@]2(Sc3ccc(C)cc3)CC(=O)N(Cc3ccccc3C(F)(F)F)[C@@H]2c2ccc(CO)cc2I)cc1`, which z-score is on record?
Answer: 2.7

Question: For `CCOC(=O)C[C@H]1[C@H](OC(=O)c2ccccc2-c2ccccc2)[C@@H](NC(=O)c2ccc3ccccc3n2)c2cc(OCCCO)ccc2N1C(=O)Cc1ccc(OC)cc1`, which z-score is on record?
Answer: 0.349

Question: With `C=CCN1Cc2ccccc2[C@@H]2OC(c3ccc(OCCCO)cc3)=N[C@]2(CC=C)C1=O` as the compound, how does the z-score read?
Answer: -0.377

Question: For `O=C(Cc1ccccc1)[C@H]1C2C=CCCC(c3ccccc3)=C2CN1Cc1ccccc1` (stereo not given in full), which z-score is on record?
Answer: -0.0521

Question: Which z-score does the source give for `C=CC[C@@]1(C(=O)NCCCOC)N=C(c2ccc(OCCCO)cc2)O[C@@H]1c1ccccc1N=[N+]=[N-]` here?
Answer: -0.66

Question: Which z-score does the source give for `COc1cccc(C)c1NC(=O)O[C@H]1[C@H](OC(=O)Nc2ccc3c(c2)OCO3)[C@@H](OC(=O)Nc2ccc3c(c2)OCO3)[C@@H](OC)O[C@@H]1CO` here?
Answer: -0.424

Question: For `C=CCC(OC(C)=O)[C@@H]1[C@@H](N(Cc2ccc(-c3ccccc3)cc2)C(=O)c2ccc(-c3ccccc3)cc2)c2cc(OCCCO)ccc2N1C(=O)c1ccc2ccccc2c1` (stereo not given in full), which z-score is on record?
Answer: 0.318

Question: Which z-score does the source give for `COC(=O)C(CC#Cc1ccc2c(c1)[C@]1(C(=O)N2)[C@H](c2ccc(O)cc2)N2[C@H](c3ccccc3)[C@H](c3ccccc3)OC(=O)[C@H]2[C@@H]1C(=O)NC[C@H](O)c1ccccc1)C(=O)OC` here?
Answer: -0.0638

Question: With `COc1cccc(C)c1NC(=O)O[C@H]1[C@H](OC(=O)Nc2ccccc2-c2ccccc2)[C@H](OC(=O)Nc2ccccc2-c2ccccc2)[C@@H](OC)O[C@@H]1CO` as the compound, how does the z-score read?
Answer: -0.433

Question: For `CCCCC(CC)C(O)C1C=CC2C(=O)N(c3ccccc3)C(=O)C2N1Nc1ccccc1F` (stereo not given), which z-score is on record?
Answer: -0.208

Question: For `C=CC[C@]1(C(=O)N2CCOCC2)COC(c2ccc(OCCCO)cc2)=N1`, which z-score is on record?
Answer: -0.778

Question: For `CCOC(=O)C[C@H]1[C@H](OC(=O)Cc2ccc3c(c2)OCO3)[C@@H](NC(=O)C2CCCCC2)c2cc(OCCCO)ccc2N1C(=O)c1ccccc1`, which z-score is on record?
Answer: -1.27

Question: With `O=C1O[C@@H](c2ccccc2)[C@@H](c2ccccc2)N2[C@@H](c3ccc(O)cc3)[C@]3(C(=O)Nc4ccc(C#CCCO)cc43)[C@@H](C(=O)N3CCN(c4ncccn4)CC3)[C@H]12` as the compound, how does the z-score read?
Answer: -0.572

Question: For `O[C@@H](Cc1ccccc1)[C@@H](/C=C/C1CC1)N(CC#Cc1ccccc1)Cc1ccccc1Br`, which z-score is on record?
Answer: 0.21

Question: For `CCCC1(C(=O)OC)C=C2C(=C(C)C(=O)C2C)CN1` (stereo not given), which z-score is on record?
Answer: 2.15

Question: For `O=C1C2C=CC(C(O)c3ccco3)N(Nc3ccccc3F)C2C(=O)N1c1ccccc1` (stereo not given), which z-score is on record?
Answer: 0.942

Question: For `COc1ccc([Si](C)(C)[C@@H]2[C@@H](CCO)O[C@]3(C(=O)N(Cc4ccccc4)c4ccc(N5C(=O)c6cccc7cccc5c67)cc43)[C@H]2C)cc1`, which z-score is on record?
Answer: 0.302

Question: For `CC(C)=C1C(=O)C(c2ccccc2)=C2CN3C(=O)N(CCc4ccccc4)C(=O)[C@]3(Cc3ccc(C(F)(F)F)cc3)[C@H]21`, which z-score is on record?
Answer: 0.96

Question: With `CCCCCN1CC=CC23O[C@@H]4/C=C\CCC(C)OC(=O)C4[C@H]2C(=O)N(C(CO)C(C)C)[C@@H]3C1=O` (stereo not given in full) as the compound, how does the z-score read?
Answer: -0.601

Question: With `COC(=O)[C@@]1(Cc2ccc(OC)cc2)[C@H]2c3cc(C(=O)N4CCCC4)n(CCO)c3C[C@H]2CN1C(=O)c1ccccc1` as the compound, how does the z-score read?
Answer: 1.41
